Data reported in PubChem BioAssay AID1578 (Sanford-Burnham Center for Chemical Genomics, 2009).
About 3,000 (1%) of roughly 290,000 compounds were called active. This is one part of a sample in which actives are shown more often than they occur. A number with no mark means an inactive call. No stated cut-off is given here; in the data, active means inhibition mostly above about 36% (no sharp cut-off); inactive means mostly below about 34%.

assay: NOD1 signaling inhibitors, primary screen, cell-based, luminescence, uHTS (AID 1578); conditions: NOD1-driven NF-kB luciferase reporter cells, at 4 µM, hits give high values;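 further: HEK-293T reporter cells stimulated with the NOD1 agonist gamma-tri-DAP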

Compound | inhibition
Oc1c(Br)cc(/C=N/n2c(-c3ccccc3)n[nH]c2=S)c(Br)c1O | -1.1%
CN(C)S(=O)(=O)c1cccc(NC(=O)c2cnccn2)c1 | -27.8%
O=C(O)/C=C/C(=O)Nc1ccc(S(=O)(=O)Nc2nccs2)cc1 | -6.1%
CCn1c(C)nc2cc(-c3nc4n(n3)Cc3ccccc3-4)ccc21 | 94% (active)
Cc1nc2ccc(Cl)cn2c1C(=O)NN | -35.5%
CCOC(=O)Cc1ccc(NC(=O)c2ccc(C(C)(C)C)cc2)cc1 | 69.9% (active)
Cc1ccc(C(C)NC(=S)NCc2ccc(F)cc2)c(C)c1 (stereo not drawn) | 29.2%
CCOC(=O)C1CCN(CC(O)COCc2cccs2)CC1 (stereo not drawn) | -28.2%
CN(C)c1ccc(-n2cccc2/C=C/[N+](=O)[O-])cc1 | -0.1%
CC(=O)Nc1ccc(S(=O)(=O)Nc2ccc3c(c2)OCCO3)cc1 | -25%
O=C(c1ccccc1)N1CCCCC(Cl)C1=O (stereo not drawn) | -29.3%
O=C(Cc1n[nH]c(=O)[nH]c1=O)N/N=C/c1c(O)ccc2ccccc12 | -32.5%
COC(=O)c1c(C)n(-c2ccc(C)cc2)c2ccc(O)cc12 | 18.7%
CCOC(=O)CNC(=O)CSc1nnc(NC(=O)c2ccc3c(c2)OCO3)s1 | -31.4%
CN1CCc2c(sc(NC(=O)C3COc4ccccc4O3)c2C(N)=O)C1 (stereo not drawn) | -27.9%
O=C(CS(=O)(=O)c1ccccc1)Nc1ncc([N+](=O)[O-])s1 | -39%
O=Cc1ccccc1OCc1ccc2c(c1)OCO2 | 16.8%
CCOC(=O)c1c(NC(=O)CSc2nnc(C)c(=O)[nH]2)sc(C)c1C | 17.3%
Cc1cc(OCC(=O)NCCN2CCOCC2)cc(C)c1Br | -62.5%
Cc1ccccc1-c1nc(-c2ccccn2)no1 | 11.7%
O=C(NC(=S)NCCc1ccccc1)c1ccco1 | -69.5%
Cc1cc(NC(=O)CSc2nnc(CNC(=O)c3ccc(F)cc3)o2)no1 | -38.1%
NNC(=O)CCN1CCN(C(c2ccccc2)c2ccccc2)CC1 | -18.4%
CCCOc1ccc(/C=N/Nc2ccccc2[N+](=O)[O-])c(O)c1 | 55.7%
CCOC(=O)c1nc2sc(C)c(C)c2c(=O)[nH]1 | 4.3%
O=C(/C=C/c1ccco1)c1ccccc1O | -22.5%

Compound | inhibition
O=[N+]([O-])c1ccc(S(=O)(=O)c2ccccc2)nc1 | 29%
COc1cc(/C=N/n2c(C)nc3ccccc3c2=O)cc(OC)c1O | -6.8%
O=C1N/C(=N\c2ccccn2)SC1Cc1ccc(Cl)cc1 (stereo not drawn) | 103% (active)
O=C(Nc1cccnc1)c1ccc(COc2ccccc2Br)cc1 | -8.4%
COc1ccc(C=O)cc1Cn1ccnc1 | -23%
Cc1nn(Cc2ccc(F)cc2)c2sc(C(=O)Nc3ccc(N4CCOCC4)cc3N3CCOCC3)cc12 | -10.3%
CCN1CCN(Cc2ccc(NC(=O)c3ccc(C)c(NC(=O)c4cccc(-c5cn[nH]c(=O)c5)c4)c3)cc2C(F)(F)F)CC1 | 72% (active)
Cc1ccc2nc(N3CCN(S(=O)(=O)c4ccc(C)c(Cl)c4)CC3)c(C#N)cc2c1 | -0.6%
Cc1ccc(C(=O)NNC(=S)NC(=O)c2ccc(Cl)cc2)cc1 | 31.1%
Fc1ccc(-n2nnnc2-c2ccccc2Cl)cc1 | -26.4%
CC(=O)c1c(C)nc(-c2ccccc2)nc1NC(=O)C(C)C | -18%
O=c1ccc(Cl)n[nH]1 | 61.4% (active)
CCCn1c(SCC(=O)c2ccc3c(c2)OCCO3)nc2c1c(=O)n(C)c(=O)n2C | -19.8%
COc1ccc(N/N=C(/N=Nc2nc(C)cc(=O)[nH]2)c2ccccc2)cc1 | 11.2%
O=C(CSc1nnc(-c2cccnc2)n1Cc1ccco1)Nc1cccc(O)c1 | -18.5%
O=C(Nc1ccccc1)c1ccc(Nc2c([N+](=O)[O-])cc([N+](=O)[O-])c3ccccc23)cc1 | -8.1%
CN(C(=O)COc1ccc(Cl)cc1)c1nnc(C23CC4CC(CC(C4)C2)C3)s1 | 4.5%
Cn1cc(CNCc2cn[nH]c2-c2ccc(F)cc2)c(-c2ccc3c(c2)OCCO3)n1 | -22.2%
COc1cc2c(cc1OC)CN(C(=O)CSc1nc(N)c(C#N)cc1C#N)CC2 | 6.8%
O=C(NC1CCCC1)c1ncn[nH]1 | -17.9%
Cc1cc(OCCCCn2ccnc2)cc(C)c1Cl | -18.7%
CCn1cc(CN2CCC(C(=O)Nc3cccc(-c4cscn4)c3)CC2)cn1 | -27.3%
Nc1nc(=S)[nH]c2c1C1(CCCCC1)Cc1ccccc1-2 | -16.2%
CCc1ccc2[nH]c(=O)c(CN(CCCN3CCOCC3)C(=O)Nc3ccc(Cl)cc3)cc2c1 | -9.8%
COc1cccc(CNCc2ccc(OC)cc2OC)c1 | 3.1%
O=C(CCN1C(=O)/C(=C\c2cccs2)SC1=S)Nc1ccccn1 | -42%

Compound | inhibition
COc1c(Cl)cc(-c2noc(C)c2C(=O)NCCc2ccc(C)cc2)cc1Cl | -10.2%
Cc1nnc(NC(=O)CSc2ccc(-c3ccc(Cl)cc3)nn2)s1 | -24.7%
CC(C)Nc1ncnc2ccc(Br)cc12 | 87.6% (active)
COc1cccc(CN2CCCC(C(=O)c3ccc4c(c3)OCO4)C2)c1O (stereo not drawn) | -27.5%
CCCn1c(=O)c(C(=O)Nc2cnccn2)c(O)c2ccccc21 | -22.7%
COCCN(Cc1cc2cc(C)ccc2n2nnnc12)C(=S)Nc1cccc(C)c1 | 33.3%
CC(C)CCNC(=O)c1ccc2c(SCC(=O)O)c3c(nc2c1)CCC3 | 0.8%
Cc1ccc(N(C(=O)Cn2nnc(-c3ccc(C)o3)n2)C(C(=O)NC2CCCC2)c2ccncc2)cc1 (stereo not drawn) | -8.9%
COc1ccc(C(=O)/C=C/c2ccc(OCc3ccccc3)cc2)cc1CSCC(=O)O | 0.4%
Cc1ccc2c(c1)C1CN(C)CCC1N2C(=S)NC(=O)c1ccc(Br)cc1 (stereo not drawn) | 61.2% (active)
CCOC(=O)c1ccc(NC(=O)CN2CCc3ccccc3C2)cc1 | -2.1%
CC(=O)Nc1ccc(Oc2cnccn2)cc1 | -8.8%
N/C(=N\O)c1cccc(CS(=O)(=O)c2ccccn2)c1 | -7.5%
COc1cc2c(cc1OC)C(c1ccccc1)N(C(=O)CCl)CC2 (stereo not drawn) | 43.6%
CCS(=O)(=O)c1ccc(N=Nc2ccc(O)c3ncccc23)c(OC)c1 | -30%
CC(=O)Nc1ccc(NC(=O)CSc2nnc(NC(=O)C3CC3)s2)cc1 | -6.1%
Cc1ccc(C(C#N)c2ccc3c(C(F)(F)F)cc(C(F)(F)F)nc3n2)cc1 (stereo not drawn) | 30%
O=C(CN1C(=O)C2CC=CCC2C1=O)NC1CCCCC1 (stereo not drawn) | -35.5%
O=C(Nc1ccccn1)N1CCOCC1 | -28.5%
C=CCn1c(C)cc(C2=NNC(=NCc3ccccc3)SC2)c1C | -61.6%
NC(=O)CC(NC(=O)Cc1ccc(Cl)cc1)c1ccc(NC2CCCCC2)c([N+](=O)[O-])c1 (stereo not drawn) | -4.6%
COC(=O)c1ccc(CN2C(=O)C(C)N(C(=O)c3c(F)cccc3F)c3ccccc32)cc1 (stereo not drawn) | -2.1%
O=C(c1ccco1)N1CCN(c2nc(C3CC3)nc3c2nnn3Cc2ccccc2Cl)CC1 | 44.4% (active)
Cn1c(=O)c2c(nc3n2CC(COc2ccccc2)O3)n(C)c1=O (stereo not drawn) | -8.7%
NS(=O)(=O)c1ccc(N=Nc2ccc(O)c3ncccc23)cc1 | -6.1%
NC(=O)C1CCN(Cc2ccc(OCc3ccccc3)cc2)CC1 | -29.8%

Compound | inhibition
COc1cccc(NC(=O)C2CC(=O)N(C)C(=Nc3cccc(F)c3)S2)c1 (stereo not drawn) | 13.8%
COc1ccc(N2C(=O)c3ccc(C(=O)Nc4cc(OC)ccc4OC)cc3C2=O)cc1 | -3.6%
Cc1cc(C)c2c(N)c(C(=O)Nc3ncc(C)s3)sc2n1 | 92.5% (active)
CCC(=O)NNC(=O)CCC(=O)Nc1ccc(C)cc1C | -21.4%
COc1ccc(/C=N/NC(=O)C2C3CCCCC32C)cc1OC (stereo not drawn) | 47.1% (active)
CC1CC(NC(=O)c2ncn[nH]2)CC(C)(C)C1 (stereo not drawn) | 84.5% (active)
O=S(=O)(c1ccc(F)cc1)N1CCn2c(nc3ccccc32)C1 | -11.7%
CCOc1ccc2nc(Cl)c(/C=C/C(=O)c3ccco3)cc2c1 | 69.3% (active)
Cn1c(O)c(C=Nc2ccc(Br)cc2)sc1=O | 53.6% (active)
CCNC(=S)N(Cc1ccc2c(c1)OCO2)C1CC(=O)N(c2ccc(F)cc2)C1=O (stereo not drawn) | -9.3%
OC(CNCCc1ccc(Cl)cc1)COc1cc(Cl)ccc1Cl (stereo not drawn) | -10.1%
Cn1c2c(c(=O)n(C)c1=O)C(CC(=O)Nc1ccccc1)C(=O)N2 (stereo not drawn) | -23.5%
COC(=O)CCC(=O)N(C)CC1CCCN(CCc2cccc(C(F)(F)F)c2)C1 (stereo not drawn) | 6.2%
CCOC(=O)/C(=C\c1cccnc1)C(=O)c1cc(C(C)=O)c(Nc2ccccc2)s1 | 102% (active)
CCOc1cc(/C=N/NC(=O)C(=O)NCc2ccc3c(c2)OCO3)ccc1OCC(=O)N1CCOCC1 | -4.3%
O=C(Oc1cc(=O)oc2ccccc12)c1ccccc1 | -8.5%
COCCn1c(C)cc(C(=O)COC(=O)c2ccc(Br)o2)c1C | -30.4%
COc1ccc(C(=O)C2CCCN(Cc3cc(Cl)ccc3O)C2)c(OC)c1 (stereo not drawn) | -3.1%
CCN1CCN(C(c2cccs2)C(C)NC(=O)c2ccco2)CC1 (stereo not drawn) | 5.5%
N#C/C(=C(/O)c1ccc(Br)s1)c1nc2ccccc2[nH]1 | 9.1%
Cc1cccc(NC(=S)N/N=C(\c2ccccc2)C(C)C)c1 | -62.9%
CC(C)(C)C(=O)NC(=S)Nc1sc2c(c1C#N)CCCCC2 | -10.7%
O=C(Nc1cn(-c2ccccc2)nc1-c1ccc(Cl)cc1)c1ccccc1 | -1.1%
COC(=O)CN1C(=S)N(c2ccc(Cl)cc2)C(=O)C1CC(=O)Nc1ccccc1 (stereo not drawn) | -29.4%
CC[n+]1c(/C=C2/C=C(C)CC(C)(C)C2)sc2ccc(OC)cc21 | 77.4% (active)
